Measurements as given in publication PMC5540273 (PLoS ONE, 2017).
Where two headings read alike, the source gives them in different places.

Experiments:
[1] = test system: STK16; conditions: concentration: 1 μM, replicates: in singlicate; n = 1
[2] = test system: STK33; conditions: concentration: 1 μM, replicates: in singlicate; n = 1
[3] = test system: STK35; conditions: concentration: 1 μM, replicates: in singlicate; n = 1
[4] = test system: STK36; conditions: concentration: 1 μM, replicates: in singlicate; n = 1
[5] = test system: STK39; conditions: concentration: 1 μM, replicates: in singlicate; n = 1
[6] = test system: SYK; conditions: concentration: 1 μM, replicates: in singlicate; n = 1
[7] = test system: SgK110; conditions: concentration: 1 μM, replicates: in singlicate; n = 1
[8] = test system: T1, TAK1; conditions: concentration: 1 μM, replicates: in singlicate; n = 1
T1 construct: gene MAP3K7

[9] = test system: TAOK1; conditions: concentration: 1 μM, replicates: in singlicate; n = 1
[10] = test system: TAOK2; conditions: concentration: 1 μM, replicates: in singlicate; n = 1
[11] = test system: TAOK3; conditions: concentration: 1 μM, replicates: in singlicate; n = 1
[12] = test system: TBK1; conditions: concentration: 1 μM, replicates: in singlicate; n = 1
[13] = test system: TEC; conditions: concentration: 1 μM, replicates: in singlicate; n = 1
[14] = test system: TESK1; conditions: concentration: 1 μM, replicates: in singlicate; n = 1
[15] = test system: TGFBR1; conditions: n = 1
[16] = test system: TGFBR2; conditions: concentration: 1 μM, replicates: in singlicate; n = 1
[17] = test system: TIE1; conditions: concentration: 1 μM, replicates: in singlicate; n = 1
[18] = test system: T2, TIE2; conditions: concentration: 1 μM, replicates: in singlicate; n = 1
T2 construct: gene TEK

[19] = test system: TLK1; conditions: concentration: 1 μM, replicates: in singlicate; n = 1
[20] = test system: TLK2; conditions: concentration: 1 μM, replicates: in singlicate; n = 1
[21] = concentration: 1 μM, replicates: in singlicate
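Note: KINOMEscan kinase panel screen.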

In the case of `COc1ccccc1CNC(=O)c1cc(C(=O)c2ccccc2C)c[nH]1` [GSK364507], the “%Inh” value [1] is reported as 11%, the “%Inh” value [2] is reported as 0% and the “%Inh” value [3] is reported as 0%. For the same compound, the “%Inh” value [4] was 0%, the “%Inh” value [5] was 14% and the “%Inh” value [6] was 16%. For the same compound, the “%Inh” value [7] was 0%, the “%Inh” value [8] was 0% and the “%Inh” value [9] was 0%. For the same compound, the “%Inh” value [10] was 0%, the “%Inh” value [11] was 0% and the “%Inh” value [12] was 19%. The “%Inh” value [13] was 0%, the “%Inh” value [14] was 36% and the “%Inh” value [15, 21] was 9%. The “%Inh” value [16] was 0%, the “%Inh” value [17] was 0% and the “%Inh” value [18] was 0%. For the same compound, the “%Inh” value [19] was 0% and the “%Inh” value [20] was 0%.

In the case of `Cc1ccc(NC(=O)Nc2cc(C(C)(C)C)nn2-c2ccccc2)cc1` [GSK1014915], the “%Inh” value [1] is reported as 0%, the “%Inh” value [2] is reported as 0% and the “%Inh” value [3] is reported as 0%. For the same compound, the “%Inh” value [4] was 0%, the “%Inh” value [5] was 2% and the “%Inh” value [6] was 28%. The “%Inh” value [7] was 0%, the “%Inh” value [8] was 0% and the “%Inh” value [9] was 0%. The “%Inh” value [10] was 0%, the “%Inh” value [11] was 0% and the “%Inh” value [12] was 0%. The “%Inh” value [13] was 11%, the “%Inh” value [14] was 13% and the “%Inh” value [15, 21] was 18%. For the same compound, the “%Inh” value [16] was 1%, the “%Inh” value [17] was 9% and the “%Inh” value [18] was 0%. The “%Inh” value [19] was 2% and the “%Inh” value [20] was 0%.

`COc1cc(Nc2nccc(N3CCC(NC(=O)Nc4cc(C)ccc4C)C3)n2)cc(OC)c1OC` (stereo not shown) [GSK1379762] was tested, and the “%Inh” value [1] was 57%, the “%Inh” value [2] was 3% and the “%Inh” value [3] was 3%. For the same compound, the “%Inh” value [4] was 0%, the “%Inh” value [5] was 16% and the “%Inh” value [6] was 0%. The “%Inh” value [7] was 0%, the “%Inh” value [8] was 0% and the “%Inh” value [9] was 0%. The “%Inh” value [10] was 0%, the “%Inh” value [11] was 0% and the “%Inh” value [12] was 18%. For the same compound, the “%Inh” value [13] was 14%, the “%Inh” value [14] was 0% and the “%Inh” value [15, 21] was 8%. For the same compound, the “%Inh” value [16] was 0%, the “%Inh” value [17] was 49% and the “%Inh” value [18] was 2%. For the same compound, the “%Inh” value [19] was 0% and the “%Inh” value [20] was 0%.

`Clc1cc(Cl)cc(Nc2ccnc(Nc3cc(Cl)cc(Cl)c3)n2)c1` [GSK175726] was tested, and the “%Inh” value [1] was 24%, the “%Inh” value [2] was 0% and the “%Inh” value [3] was 0%. The “%Inh” value [4] was 39%, the “%Inh” value [5] was 2% and the “%Inh” value [6] was 12%. The “%Inh” value [7] was 0%, the “%Inh” value [8] was 18% and the “%Inh” value [9] was 44%. For the same compound, the “%Inh” value [10] was 6%, the “%Inh” value [11] was 0% and the “%Inh” value [12] was 28%. The “%Inh” value [13] was 0%, the “%Inh” value [14] was 20% and the “%Inh” value [15, 21] was 0%. The “%Inh” value [16] was 7%, the “%Inh” value [17] was 0% and the “%Inh” value [18] was 0%. For the same compound, the “%Inh” value [19] was 25% and the “%Inh” value [20] was 3%.

In the case of `Cc1cccc(-c2nc(C)cc(Nc3ccncc3)n2)n1` [GSK257997], the “%Inh” value [1] is reported as 2%, the “%Inh” value [2] is reported as 0% and the “%Inh” value [3] is reported as 0%. The “%Inh” value [4] was 0%, the “%Inh” value [5] was 0% and the “%Inh” value [6] was 34%. For the same compound, the “%Inh” value [7] was 0%, the “%Inh” value [8] was 24% and the “%Inh” value [9] was 0%. The “%Inh” value [10] was 0%, the “%Inh” value [11] was 0% and the “%Inh” value [12] was 15%. The “%Inh” value [13] was 0%, the “%Inh” value [14] was 15% and the “%Inh” value ([15]; 1 µM) was 100%. For the same compound, the “%Inh” value [16] was 4%, the “%Inh” value [17] was 0% and the “%Inh” value [18] was 8%. For the same compound, the “%Inh” value [19] was 8% and the “%Inh” value [20] was 0%.
